How the values were obtained:
Assay in all cases: SELEX-seq (CSI, HT-SELEX, round 3); SELEX-seq: 1x PBS (10 mM phosphate, 137 mM NaCl, 2.7 mM KCl) pH 7.6, 2.5 mM DTT, 50 ng/ul poly dI-dC, 0.1% BSA, 50 nM biotinylated bZIP (1:3 with partner for heterodimers), 100 nM library, room temperature, 1 h, 3 rounds; high values mean tight binding
Conditions in all cases: protein: recombinant;recombinant; copies: 1;1; dsDNA, one strand shown
[1] = biological target: BATF2;ATF4 (Homo sapiens;Homo sapiens, UniProt Q8N1L9;P18848 8-85;269-346, |)
[2] = biological target: T1, BATF3;NFIL3 (Homo sapiens;Homo sapiens, UniProt Q9NR55;Q16649 26-99;64-134, |)
T1 sequence 1: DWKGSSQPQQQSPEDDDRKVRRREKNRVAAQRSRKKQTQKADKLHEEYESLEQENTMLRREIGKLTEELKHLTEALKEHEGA
T1 sequence 2: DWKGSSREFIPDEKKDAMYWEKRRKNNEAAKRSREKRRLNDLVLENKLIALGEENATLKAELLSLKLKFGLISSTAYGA

[3] = biological target: T2, CEBPE;CEBPE (Homo sapiens;Homo sapiens, UniProt Q15744;Q15744 195-267;195-267, |)
T2 sequence 1: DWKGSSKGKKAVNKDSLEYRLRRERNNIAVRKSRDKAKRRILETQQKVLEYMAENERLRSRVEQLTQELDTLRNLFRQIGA
T2 sequence 2: T2 sequence 1

[4] = biological target: T3, JUNB;CEBPE (Homo sapiens;Homo sapiens, UniProt P17275;Q15744 259-332;195-267, |)
T3 sequence 1: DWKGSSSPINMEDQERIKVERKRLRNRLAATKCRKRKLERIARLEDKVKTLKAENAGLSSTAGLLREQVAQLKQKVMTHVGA
T3 sequence 2: T2 sequence 1

[5] = biological target: T4, JUNB;NFE2 (Homo sapiens;Homo sapiens, UniProt P17275;Q16621 259-332;221-337, |)
T4 sequence 1: T3 sequence 1
T4 sequence 2: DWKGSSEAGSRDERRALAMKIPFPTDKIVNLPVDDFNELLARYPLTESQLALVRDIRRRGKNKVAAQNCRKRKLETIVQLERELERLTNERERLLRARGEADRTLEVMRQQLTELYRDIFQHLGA

[6] = biological target: JUNB;NFE2L1 (Homo sapiens;Homo sapiens, UniProt P17275;Q14494 259-332;609-725, |)
[7] = biological target: T5, JUNB;BATF2 (Homo sapiens;Homo sapiens, UniProt P17275;Q8N1L9 259-332;8-85, |)
T5 sequence 1: T3 sequence 1
T5 sequence 2: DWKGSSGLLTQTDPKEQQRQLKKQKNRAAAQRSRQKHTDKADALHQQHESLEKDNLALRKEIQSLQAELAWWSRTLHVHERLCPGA

[8] = biological target: T6, JUNB;CREBZF (Homo sapiens;Homo sapiens, UniProt P17275;Q9NS37 259-332;195-272, |)
T6 sequence 1: T3 sequence 1
T6 sequence 2: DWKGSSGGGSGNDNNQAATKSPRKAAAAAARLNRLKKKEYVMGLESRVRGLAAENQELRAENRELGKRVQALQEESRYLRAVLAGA

[9] = biological target: T7, BATF;HLF (Homo sapiens;Homo sapiens, UniProt Q16520;Q16534 17-90;216-293, |)
T7 sequence 1: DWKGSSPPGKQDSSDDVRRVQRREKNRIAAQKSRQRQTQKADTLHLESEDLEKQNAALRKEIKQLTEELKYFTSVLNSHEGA
T7 sequence 2: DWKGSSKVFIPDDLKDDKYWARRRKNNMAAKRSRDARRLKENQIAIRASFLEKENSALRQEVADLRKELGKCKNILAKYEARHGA

[10] = biological target: T8, BATF;NFIL3 (Homo sapiens;Homo sapiens, UniProt Q16520;Q16649 17-90;64-134, |)
T8 sequence 1: T7 sequence 1
T8 sequence 2: T1 sequence 2

[11] = biological target: T9, FOSL1;CEBPE (Homo sapiens;Homo sapiens, UniProt P15407;Q15744 96-169;195-267, |)
T9 sequence 1: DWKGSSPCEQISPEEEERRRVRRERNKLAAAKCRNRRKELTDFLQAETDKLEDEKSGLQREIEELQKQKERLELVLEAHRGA
T9 sequence 2: T2 sequence 1

[12] = biological target: T10, FOSL1;FOSL1 (Homo sapiens;Homo sapiens, UniProt P15407;P15407 96-169;96-169, |)
T10 sequence 1: T9 sequence 1
T10 sequence 2: T9 sequence 1

[13] = biological target: T11, FOSL1;NFE2 (Homo sapiens;Homo sapiens, UniProt P15407;Q16621 96-169;221-337, |)
T11 sequence 1: T9 sequence 1
T11 sequence 2: T4 sequence 2

[14] = biological target: FOS;NFE2 (Homo sapiens;Homo sapiens, UniProt P01100;Q16621 128-201;221-337, |)
[15] = biological target: T12, JUNB;BATF (Homo sapiens;Homo sapiens, UniProt P17275;Q16520 259-332;17-90, |)
T12 sequence 1: T3 sequence 1
T12 sequence 2: T7 sequence 1

[16] = biological target: T13, JUNB;FOSL1 (Homo sapiens;Homo sapiens, UniProt P17275;P15407 259-332;96-169, |)
T13 sequence 1: T3 sequence 1
T13 sequence 2: T9 sequence 1

[17] = biological target: JUNB;FOS (Homo sapiens;Homo sapiens, UniProt P17275;P01100 259-332;128-201, |)
[18] = biological target: T14, JUNB;HLF (Homo sapiens;Homo sapiens, UniProt P17275;Q16534 259-332;216-293, |)
T14 sequence 1: T3 sequence 1
T14 sequence 2: T7 sequence 2

[19] = biological target: FOS;BATF (Homo sapiens;Homo sapiens, UniProt P01100;Q16520 128-201;17-90, |)
[20] = biological target: FOS;FOSL1 (Homo sapiens;Homo sapiens, UniProt P01100;P15407 128-201;96-169, |)
Sequence of FOS;FOSL1 (P01100 other isoform, or with tags, fused parts or gaps |): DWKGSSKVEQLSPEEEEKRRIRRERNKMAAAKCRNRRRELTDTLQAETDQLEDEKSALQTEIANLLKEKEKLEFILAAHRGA

Sequence of JUNB;NFE2L1 (Q14494 other isoform, or with tags, fused parts or gaps |): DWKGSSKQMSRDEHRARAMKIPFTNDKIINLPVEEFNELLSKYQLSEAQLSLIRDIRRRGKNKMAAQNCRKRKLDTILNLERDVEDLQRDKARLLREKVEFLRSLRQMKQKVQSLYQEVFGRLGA
Sequence of FOS;NFE2 (P01100 other isoform, or with tags, fused parts or gaps |): as the sequence (P01100 other isoform, or with tags, fused parts or gaps |) above
Sequence of BATF2;ATF4 (P18848 other isoform, or with tags, fused parts or gaps |, chain 2 of 2, one chain of several): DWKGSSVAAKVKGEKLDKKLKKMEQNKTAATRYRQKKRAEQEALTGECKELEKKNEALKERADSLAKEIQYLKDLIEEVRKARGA
Sequence of FOS;BATF (P01100 other isoform, or with tags, fused parts or gaps |, chain 1 of 2, one chain of several): as the sequence (P01100 other isoform, or with tags, fused parts or gaps |) above
Sequence of JUNB;FOS (P01100 other isoform, or with tags, fused parts or gaps |): as above

Sequence	binding signal [1]	binding signal [2]	binding signal [3]	binding signal [4]	binding signal [5]	binding signal [6]	binding signal [7]	binding signal [8]	binding signal [9]	binding signal [10]	binding signal [11]	binding signal [12]	binding signal [13]	binding signal [14]	binding signal [15]	binding signal [16]	binding signal [17]	binding signal [18]	binding signal [19]	binding signal [20]
ATGATGCAAT	0.0322 relative CSI intensity (max = 1)	0.0307 relative CSI intensity (max = 1)	0.139 relative CSI intensity (max = 1)	0.314 relative CSI intensity (max = 1)	0.116 relative CSI intensity (max = 1)	0.0453 relative CSI intensity (max = 1)	0.00121 relative CSI intensity (max = 1)	0.00786 relative CSI intensity (max = 1)	0.179 relative CSI intensity (max = 1)	0.0609 relative CSI intensity (max = 1)	0.0136 relative CSI intensity (max = 1)	0.00963 relative CSI intensity (max = 1)	0.12 relative CSI intensity (max = 1)	0.0393 relative CSI intensity (max = 1)						
CCTGACGTCA	0.0186 relative CSI intensity (max = 1)	0.00724 relative CSI intensity (max = 1)	0.00701 relative CSI intensity (max = 1)	0.00962 relative CSI intensity (max = 1)	0.0277 relative CSI intensity (max = 1)	0.0112 relative CSI intensity (max = 1)	0.0149 relative CSI intensity (max = 1)		0.0974 relative CSI intensity (max = 1)		0.00153 relative CSI intensity (max = 1)	0.0039 relative CSI intensity (max = 1)	0.0335 relative CSI intensity (max = 1)	0.00384 relative CSI intensity (max = 1)	0.0101 relative CSI intensity (max = 1)	0.00464 relative CSI intensity (max = 1)	0.00331 relative CSI intensity (max = 1)	0.00417 relative CSI intensity (max = 1)	0.0057 relative CSI intensity (max = 1)	
ATGACGGAAT		0.0076 relative CSI intensity (max = 1)	0.00629 relative CSI intensity (max = 1)	0.00513 relative CSI intensity (max = 1)	0.0241 relative CSI intensity (max = 1)	0.0118 relative CSI intensity (max = 1)		0.00176 relative CSI intensity (max = 1)					0.0575 relative CSI intensity (max = 1)	0.00162 relative CSI intensity (max = 1)	0.002 relative CSI intensity (max = 1)			0.00331 relative CSI intensity (max = 1)		0.0281 relative CSI intensity (max = 1)
